Results from ChEMBL document CHEMBL1961873, “Compounds: GSK PKIS; Assays: Nanosyn kinase panel” (2012).

Columns and labels:
[1] = target: Serine/threonine-protein kinase MARK2 (Homo sapiens) (UniProt Q7KZI7); conditions: at 1 µM
[2] = target: PAS domain-containing serine/threonine-protein kinase (Homo sapiens) (UniProt Q96RG2); conditions: at 0.1 µM
[3] = target: PAS domain-containing serine/threonine-protein kinase (Homo sapiens) (UniProt Q96RG2); conditions: at 1 µM
[4] = target: Phosphorylase b kinase gamma catalytic chain, skeletal muscle/heart isoform (Homo sapiens) (UniProt Q16816); conditions: at 0.1 µM
[5] = target: Phosphorylase b kinase gamma catalytic chain, skeletal muscle/heart isoform (Homo sapiens) (UniProt Q16816); conditions: at 1 µM
[6] = target: T1, Phosphorylase b kinase gamma catalytic chain, liver/testis isoform (Homo sapiens) (UniProt P15735); conditions: at 0.1 µM
T1 sequence (whole entry): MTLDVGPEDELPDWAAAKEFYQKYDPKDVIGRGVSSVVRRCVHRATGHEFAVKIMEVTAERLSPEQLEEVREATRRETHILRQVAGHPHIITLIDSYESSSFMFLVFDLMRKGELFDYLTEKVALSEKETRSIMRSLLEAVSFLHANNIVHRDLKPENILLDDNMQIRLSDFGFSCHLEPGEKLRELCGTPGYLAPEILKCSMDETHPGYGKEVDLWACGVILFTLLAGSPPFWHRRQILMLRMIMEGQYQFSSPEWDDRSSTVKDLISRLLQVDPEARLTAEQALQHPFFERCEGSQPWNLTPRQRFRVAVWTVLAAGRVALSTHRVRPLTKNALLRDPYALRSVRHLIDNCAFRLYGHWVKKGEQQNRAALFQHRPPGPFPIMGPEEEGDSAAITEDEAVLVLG

[7] = target: T1, Phosphorylase b kinase gamma catalytic chain, liver/testis isoform (Homo sapiens); conditions: at 1 µM
[8] = target: Serine/threonine-protein kinase pim-1 (Homo sapiens) (UniProt P11309); conditions: at 0.1 µM
[9] = target: Serine/threonine-protein kinase pim-1 (Homo sapiens) (UniProt P11309); conditions: at 1 µM
[10] = target: Serine/threonine-protein kinase pim-2 (Homo sapiens) (UniProt Q9P1W9); conditions: at 0.1 µM
[11] = target: Serine/threonine-protein kinase pim-2 (Homo sapiens) (UniProt Q9P1W9); conditions: at 1 µM
[12] = target: Serine/threonine-protein kinase pim-3 (Homo sapiens) (UniProt Q86V86); conditions: at 0.1 µM
[13] = target: Serine/threonine-protein kinase pim-3 (Homo sapiens) (UniProt Q86V86); conditions: at 1 µM
[14] = target: T2, MAP kinase-activated protein kinase 5 (Homo sapiens) (UniProt Q8IW41); conditions: at 0.1 µM
T2 sequence (whole entry): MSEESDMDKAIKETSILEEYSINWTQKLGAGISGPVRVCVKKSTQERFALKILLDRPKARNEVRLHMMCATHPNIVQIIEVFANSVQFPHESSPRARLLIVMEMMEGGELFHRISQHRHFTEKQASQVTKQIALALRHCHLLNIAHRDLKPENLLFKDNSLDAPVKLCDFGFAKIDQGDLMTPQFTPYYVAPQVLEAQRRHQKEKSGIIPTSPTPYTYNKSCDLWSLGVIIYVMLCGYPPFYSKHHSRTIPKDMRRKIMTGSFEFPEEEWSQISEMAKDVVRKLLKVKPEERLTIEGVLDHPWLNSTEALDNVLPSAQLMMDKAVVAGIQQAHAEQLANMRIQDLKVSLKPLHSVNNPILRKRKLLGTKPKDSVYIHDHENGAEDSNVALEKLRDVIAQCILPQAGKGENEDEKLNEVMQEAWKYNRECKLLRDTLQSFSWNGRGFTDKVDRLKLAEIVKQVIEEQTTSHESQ

[15] = target: T2, MAP kinase-activated protein kinase 5 (Homo sapiens); conditions: at 1 µM
[16] = target: Serine/threonine-protein kinase SIK1 (Homo sapiens) (UniProt P57059); conditions: at 1 µM
[17] = target: Serine/threonine-protein kinase SIK2 (Homo sapiens) (UniProt Q9H0K1); conditions: at 0.1 µM
[18] = target: Serine/threonine-protein kinase SIK2 (Homo sapiens) (UniProt Q9H0K1); conditions: at 1 µM
[19] = target: T3, Serine/threonine-protein kinase TBK1 (Homo sapiens) (UniProt Q9UHD2); conditions: at 0.1 µM;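 note: values are the mean TBK1 inhibition, taken from the GSK PKIS screening data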
T3 sequence (whole entry): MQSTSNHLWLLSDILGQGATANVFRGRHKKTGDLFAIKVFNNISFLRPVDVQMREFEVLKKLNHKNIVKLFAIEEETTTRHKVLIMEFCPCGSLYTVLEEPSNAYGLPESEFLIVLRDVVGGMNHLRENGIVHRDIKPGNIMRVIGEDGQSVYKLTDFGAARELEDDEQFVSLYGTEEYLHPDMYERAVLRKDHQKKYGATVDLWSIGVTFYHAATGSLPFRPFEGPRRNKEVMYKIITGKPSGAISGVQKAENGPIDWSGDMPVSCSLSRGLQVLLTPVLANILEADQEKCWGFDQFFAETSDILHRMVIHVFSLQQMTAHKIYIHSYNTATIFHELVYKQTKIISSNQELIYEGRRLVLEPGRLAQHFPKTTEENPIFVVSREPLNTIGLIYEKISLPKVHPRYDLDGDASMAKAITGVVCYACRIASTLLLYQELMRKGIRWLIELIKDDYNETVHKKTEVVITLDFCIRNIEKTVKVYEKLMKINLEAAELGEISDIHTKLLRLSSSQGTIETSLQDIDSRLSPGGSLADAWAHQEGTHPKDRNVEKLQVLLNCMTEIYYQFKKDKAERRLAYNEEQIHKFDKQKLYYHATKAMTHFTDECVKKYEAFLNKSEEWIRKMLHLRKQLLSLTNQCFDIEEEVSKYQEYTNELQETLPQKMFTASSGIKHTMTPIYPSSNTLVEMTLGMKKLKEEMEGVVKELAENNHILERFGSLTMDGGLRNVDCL

[20] = target: Serine/threonine-protein kinase SIK1 (Homo sapiens) (UniProt P57059); conditions: at 0.1 µM

Chain of Serine/threonine-protein kinase pim-1 (Homo sapiens) (P11309 whole entry, looked up): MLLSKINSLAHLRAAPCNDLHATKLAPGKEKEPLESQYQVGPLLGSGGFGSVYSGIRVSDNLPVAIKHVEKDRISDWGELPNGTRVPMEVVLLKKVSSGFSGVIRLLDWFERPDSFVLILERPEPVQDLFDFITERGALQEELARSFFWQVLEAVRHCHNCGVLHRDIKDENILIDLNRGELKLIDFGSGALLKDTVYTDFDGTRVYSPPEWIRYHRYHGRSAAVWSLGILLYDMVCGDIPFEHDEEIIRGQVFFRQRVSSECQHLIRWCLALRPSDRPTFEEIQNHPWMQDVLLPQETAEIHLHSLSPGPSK
Chain of Serine/threonine-protein kinase pim-2 (Homo sapiens) (Q9P1W9 whole entry, looked up): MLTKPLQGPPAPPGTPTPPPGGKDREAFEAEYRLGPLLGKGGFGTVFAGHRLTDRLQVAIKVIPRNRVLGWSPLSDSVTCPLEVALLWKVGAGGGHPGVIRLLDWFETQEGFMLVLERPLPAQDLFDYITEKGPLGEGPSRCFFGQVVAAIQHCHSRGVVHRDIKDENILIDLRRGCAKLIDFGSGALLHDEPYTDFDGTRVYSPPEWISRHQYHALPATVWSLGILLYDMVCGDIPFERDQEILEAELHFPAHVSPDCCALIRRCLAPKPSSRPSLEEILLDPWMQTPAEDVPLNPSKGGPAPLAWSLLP
Chain of Serine/threonine-protein kinase SIK2 (Homo sapiens) (Q9H0K1 whole entry, looked up): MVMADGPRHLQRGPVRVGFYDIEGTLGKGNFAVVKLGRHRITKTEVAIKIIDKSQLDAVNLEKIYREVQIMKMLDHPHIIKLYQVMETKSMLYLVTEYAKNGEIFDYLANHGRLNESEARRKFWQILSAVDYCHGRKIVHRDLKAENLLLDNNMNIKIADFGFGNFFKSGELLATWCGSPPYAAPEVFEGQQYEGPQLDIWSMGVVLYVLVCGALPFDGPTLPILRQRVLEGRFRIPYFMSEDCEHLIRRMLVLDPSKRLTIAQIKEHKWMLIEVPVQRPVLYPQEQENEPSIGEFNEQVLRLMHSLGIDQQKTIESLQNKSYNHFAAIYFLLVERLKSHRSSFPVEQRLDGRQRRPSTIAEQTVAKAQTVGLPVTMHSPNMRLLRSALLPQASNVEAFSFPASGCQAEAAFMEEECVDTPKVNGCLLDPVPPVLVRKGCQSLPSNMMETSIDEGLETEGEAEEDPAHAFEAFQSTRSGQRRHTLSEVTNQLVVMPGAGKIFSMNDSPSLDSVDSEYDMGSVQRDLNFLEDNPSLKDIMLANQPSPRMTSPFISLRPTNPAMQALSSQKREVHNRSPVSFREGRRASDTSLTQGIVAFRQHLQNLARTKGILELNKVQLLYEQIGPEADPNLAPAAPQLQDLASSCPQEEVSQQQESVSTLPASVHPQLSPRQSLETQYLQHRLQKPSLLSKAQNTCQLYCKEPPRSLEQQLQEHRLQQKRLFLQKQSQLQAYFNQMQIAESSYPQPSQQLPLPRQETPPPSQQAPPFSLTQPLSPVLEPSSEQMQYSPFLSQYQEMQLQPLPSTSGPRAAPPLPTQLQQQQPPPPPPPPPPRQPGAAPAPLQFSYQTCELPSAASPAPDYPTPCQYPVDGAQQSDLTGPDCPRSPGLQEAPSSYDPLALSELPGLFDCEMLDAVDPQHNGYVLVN
Chain of Serine/threonine-protein kinase MARK2 (Homo sapiens) (Q7KZI7 whole entry, the tested form may be a part): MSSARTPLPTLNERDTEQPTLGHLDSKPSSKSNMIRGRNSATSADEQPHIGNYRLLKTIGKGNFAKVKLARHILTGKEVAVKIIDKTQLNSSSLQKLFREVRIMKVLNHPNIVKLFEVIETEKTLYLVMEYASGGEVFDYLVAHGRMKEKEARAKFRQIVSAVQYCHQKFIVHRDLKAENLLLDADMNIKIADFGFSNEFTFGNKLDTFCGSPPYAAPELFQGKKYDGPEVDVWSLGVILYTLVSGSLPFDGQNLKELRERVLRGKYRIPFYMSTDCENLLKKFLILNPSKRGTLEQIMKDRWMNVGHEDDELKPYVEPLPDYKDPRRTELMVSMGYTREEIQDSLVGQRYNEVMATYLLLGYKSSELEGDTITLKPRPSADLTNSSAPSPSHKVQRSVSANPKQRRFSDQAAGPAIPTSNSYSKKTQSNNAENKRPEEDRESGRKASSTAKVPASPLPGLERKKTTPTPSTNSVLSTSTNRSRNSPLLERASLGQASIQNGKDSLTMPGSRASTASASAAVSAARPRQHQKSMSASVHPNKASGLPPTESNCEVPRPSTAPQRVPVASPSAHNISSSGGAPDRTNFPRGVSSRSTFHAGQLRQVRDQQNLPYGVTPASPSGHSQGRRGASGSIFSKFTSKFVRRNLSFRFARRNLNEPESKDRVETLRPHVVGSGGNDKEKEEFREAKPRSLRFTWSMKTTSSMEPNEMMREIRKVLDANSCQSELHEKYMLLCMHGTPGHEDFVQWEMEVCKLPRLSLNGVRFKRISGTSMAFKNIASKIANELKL
Chain of PAS domain-containing serine/threonine-protein kinase (Homo sapiens) (Q96RG2 whole entry, the tested form may be a part, canonical isoform): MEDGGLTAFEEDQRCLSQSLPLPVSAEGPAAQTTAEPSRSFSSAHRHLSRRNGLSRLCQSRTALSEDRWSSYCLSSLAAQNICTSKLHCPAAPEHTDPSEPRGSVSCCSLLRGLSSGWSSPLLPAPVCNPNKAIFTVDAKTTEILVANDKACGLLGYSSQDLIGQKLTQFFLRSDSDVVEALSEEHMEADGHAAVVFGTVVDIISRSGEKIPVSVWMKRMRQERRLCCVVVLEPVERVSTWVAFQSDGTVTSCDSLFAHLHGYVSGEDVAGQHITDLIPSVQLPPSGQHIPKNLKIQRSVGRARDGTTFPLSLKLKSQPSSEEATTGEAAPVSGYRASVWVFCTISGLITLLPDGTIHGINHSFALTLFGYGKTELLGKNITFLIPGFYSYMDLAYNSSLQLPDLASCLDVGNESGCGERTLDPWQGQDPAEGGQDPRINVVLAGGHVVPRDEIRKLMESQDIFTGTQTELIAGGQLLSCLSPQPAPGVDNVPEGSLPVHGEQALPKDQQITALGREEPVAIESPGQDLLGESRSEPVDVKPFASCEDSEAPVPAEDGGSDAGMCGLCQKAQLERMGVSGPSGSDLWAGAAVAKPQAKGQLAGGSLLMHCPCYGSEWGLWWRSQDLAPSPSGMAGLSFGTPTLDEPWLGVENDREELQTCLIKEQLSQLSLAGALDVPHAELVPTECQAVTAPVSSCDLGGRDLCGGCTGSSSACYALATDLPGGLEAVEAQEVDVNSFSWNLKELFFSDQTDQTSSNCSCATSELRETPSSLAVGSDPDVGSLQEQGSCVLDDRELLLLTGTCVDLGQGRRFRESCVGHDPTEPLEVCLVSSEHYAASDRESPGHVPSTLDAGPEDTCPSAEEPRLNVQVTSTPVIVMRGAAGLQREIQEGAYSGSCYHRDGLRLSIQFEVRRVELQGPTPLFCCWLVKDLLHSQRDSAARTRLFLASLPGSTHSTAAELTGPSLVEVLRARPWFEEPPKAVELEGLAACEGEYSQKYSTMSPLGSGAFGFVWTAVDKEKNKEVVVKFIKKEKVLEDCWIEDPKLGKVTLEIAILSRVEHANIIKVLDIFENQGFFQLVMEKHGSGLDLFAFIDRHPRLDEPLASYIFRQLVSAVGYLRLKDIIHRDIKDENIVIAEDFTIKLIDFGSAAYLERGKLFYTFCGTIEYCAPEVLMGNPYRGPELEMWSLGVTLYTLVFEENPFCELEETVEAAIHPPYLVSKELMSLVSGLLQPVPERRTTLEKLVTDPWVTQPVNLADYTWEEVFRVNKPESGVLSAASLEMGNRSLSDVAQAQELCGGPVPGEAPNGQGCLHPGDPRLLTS
Chain of Phosphorylase b kinase gamma catalytic chain, skeletal muscle/heart isoform (Homo sapiens) (Q16816 whole entry, looked up, canonical isoform): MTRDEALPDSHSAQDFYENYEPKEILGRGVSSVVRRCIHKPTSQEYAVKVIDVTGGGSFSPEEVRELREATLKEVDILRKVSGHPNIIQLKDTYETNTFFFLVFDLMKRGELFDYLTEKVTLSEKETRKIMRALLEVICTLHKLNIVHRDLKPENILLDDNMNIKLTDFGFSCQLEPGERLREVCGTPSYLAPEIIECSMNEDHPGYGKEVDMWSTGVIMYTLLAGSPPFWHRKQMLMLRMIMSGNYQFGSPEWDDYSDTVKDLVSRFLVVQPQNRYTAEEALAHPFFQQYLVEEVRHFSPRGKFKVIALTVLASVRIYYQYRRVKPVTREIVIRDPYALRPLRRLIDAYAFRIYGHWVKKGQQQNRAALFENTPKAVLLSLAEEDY

SMILES	inhibition [1] [%]	inhibition [2] [%]	inhibition [3] [%]	inhibition [4] [%]	inhibition [5] [%]	inhibition [6] [%]	inhibition [7] [%]	inhibition [8] [%]	inhibition [9] [%]	inhibition [10] [%]	inhibition [11] [%]	inhibition [12] [%]	inhibition [13] [%]	inhibition [14] [%]	inhibition [15] [%]	inhibition [16] [%]	inhibition [17] [%]	inhibition [18] [%]	inhibition [19] [%]	inhibition [20] [%]
CS(=O)(=O)Nc1ccc(N/C=C2\C(=O)Nc3ccccc32)cc1	15.6	0.59	0.59	4.32	31.5	-3.81	5.2	0.18	0.04	-0.01	0.67	0.5	2.02	-0.78	-0.07	2.58	4.05	-6.11	0.52	–
NS(=O)(=O)c1ccc(N/N=C2\C(=O)Nc3ccc(C(=O)NCCc4c[nH]cn4)cc32)cc1	40.4	0.48	-3.06	14.2	58.7	8.35	24	10.5	51.7	3.79	24.7	4.71	44.7	1.41	2.5	32.5	6.36	16.9	3.67	11.7
CCCN1CCC(Oc2cc(Nc3nc(Nc4cccc(F)c4C(N)=O)c4cc[nH]c4n3)c(OC)cc2Cl)CC1	1.3	0.73	1.6	1.4	24.2	-0.41	0.31	4.08	25.4	0.5	2.68	1.54	10.5	-0.3	-0.07	2.28	-0.16	-0.62	-0.35	-0.37
Nc1nc(-c2ccc3c(c2)C(=Cc2cc(Br)c(O)c(Br)c2)C(=O)N3)cs1	0.67	-0.9	-1.85	3.78	5.21	-3.21	-2.57	3.74	25.6	10.8	50.1	5.73	42.7	-1.39	-0.3	-3.45	–	-0.64	0.67	–
Nc1ncnc2occ(-c3ccc(NC(=O)Nc4cccc(C(F)(F)F)c4)cc3)c12	3.83	-0.58	0.31	6.3	10.2	6.43	4.64	1.56	2.28	0.42	0.72	0.78	0.9	1.67	1.36	9.69	4.8	3.6	3.95	-0.49
COC(=O)Nc1nc2cc(Oc3ccc(NC(=O)Nc4cccc(C(=O)O)c4)cc3)ccc2[nH]1	0.87	0.9	1.66	-0.77	11.2	1.36	4.11	-0.3	0.62	-4.42	-2.76	1.29	3.84	0.42	1	1.25	-0.04	2.04	0.81	3.75
NCc1ccc(-c2nc(-c3ccc(Cl)c(O)c3)c(-c3ccncc3)[nH]2)cc1	2.58	0.34	-0.1	0.14	3.18	0.02	-1.08	1.18	0.18	-0.05	1.13	-1.17	-0.73	-0.17	-1.34	3.96	-0.81	8.19	-1.21	0.32
CS(=O)(=O)CCNCc1nc(-c2ccc3ncnc(Nc4ccc(F)c(Cl)c4)c3c2)cs1	0.61	1	0.68	1.09	4.69	3.04	3.64	1.43	9.19	-0.24	-0.01	0.66	6.45	0.35	1.43	8.78	3.22	2.57	1.85	8.44
CS(=O)(=O)CCNCc1ccc(-c2ccc3ncnc(Nc4ccc(OCc5ccccc5)c(Cl)c4)c3c2)o1	3.76	0.71	0.11	1.63	6.13	-1.65	-2.44	0.36	1.78	-0.34	0.98	0.47	1.74	0.46	0.34	4.15	-3.07	-4.01	0.47	1.53
CCn1c(-c2nonc2N)nc2ccncc21	1.6	0.79	0.01	1.54	2.74	2.66	-0.15	-0.28	-0.66	0.35	0.12	-0.49	-1.56	0.36	-0.69	8.47	5.56	3.95	2.23	-0.38
NS(=O)(=O)c1cccc(-c2ccc3c(NC(=O)C4CC4)n[nH]c3c2)c1	4.42	-1.09	-1.37	2.99	2.11	-4.36	-2.76	-0.14	1.01	0.46	0.35	-1.61	1.3	-0.5	0.65	-0.1	-0.65	-7.23	0.24	-8.4
Fc1cccc(COc2ccc(Nc3ncnc4cc(-c5ccc[nH]5)sc34)cc2Cl)c1	2.66	-0.58	-0.43	3.19	3.62	2.24	2.18	-0.5	1.01	-3.43	-2.72	-0.5	1.49	0.74	0.9	8.63	3.89	7.67	2.35	3.04
O=C1NC(=O)C(N2CCc3ccccc32)=C1c1ccc(Cl)cc1	2.02	0.1	-1.5	3.36	5.29	4.72	2.26	0.92	1.27	0.55	0.77	-1.28	-2.25	1.12	0.55	7.18	1.33	5.15	3.01	5.76
COc1cc2c(cc1Nc1nc(N3CCc4ccccc43)c3cc[nH]c3n1)N(C(=O)CN(C)C)CC2	0.39	1.45	-0.16	–	3.14	3.23	0.08	0.66	-0.15	-0.35	0.38	-0.4	-1.08	0.04	-1.65	7.48	2.51	-3.15	0.22	3.24
